Experimental findings from PubChem BioAssay (NCATS) are described below.

The structures appear in SMILES notation. Inconclusive results are not listed. Active and inactive are the calls of the source. Unless noted, calls follow the shape of the dose curve; as a rule, active = well fitted curve in the direction sought with a large enough effect; inconclusive = small, poorly fitted or top-dose-only effect, or another doubt; inactive = no such curve, though single readings can be large; an effect the other way counts as inactive or inconclusive.

Test [1] deals with Lysosomal acid glucosylceramidase (Homo sapiens) (UniProt P04062). Put plainly: Glucocerebrosidase-p2 (AID 348; in the data active = potency below about 10 µM; also: potency is read from the fitted curve at half-maximal effect). As to conditions: purified GBA, blue fluorogenic substrate, 40 min. In short, it runs like this: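 Compounds titrated from 0.6 nM upwards against 0.2 nM enzyme in pH 5.9 citric acid/KH2PO4, taurocholate, tween-20; blue fluorogenic substrate 80 uM, 40 min room temperature, stopped and read Ex 365/Em 440 for AC50.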

Test [2] in a line: AP1 Signaling Pathway (AID 357; active = well fitted curve in either direction with a large enough effect, not every such curve was filed as active; also: % is scaled to controls: 0 for no effect and ±100 for the full control effect). Conditions: ME-180 AP-1-bla reporter, EGF-induced, beta-lactamase ratio, 5 h; at 7.69 µM (top of the series) unless noted. In short, it runs like this: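 ME-180 cells with beta-lactamase reporter under AP-1 response element, stimulated with EC50 EGF; compounds tested in titration series, 5 h at 37 °C. CCF4 substrate added 2.5 h at room temperature; 460/530 nm emission ratio gave %activity and AC50.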

Test [3] deals with Glucocorticoid receptor (Homo sapiens) (UniProt P04150). Description: GR-GFP Redistribution (AID 450;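 active = compounds whose dose series gives a full or clear partial fitted curve of increased nuclear translocation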; also: potency is read from the fitted curve at half-maximal effect). As to conditions: U2OS GR-GFP nuclear translocation, laser cytometry, 2 h.
The target is the same in test [4]. Put plainly: GR-EFC Redistribution (AID 451; calls by dose curve; also: potency is read from the fitted curve at half-maximal effect). As to conditions: CHO-K1 GR-EFC translocation, beta-gal luminescence, 2 h. In short, it runs like this:
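CHO-K1 cells stably expressing nuclear-localized β-gal enzyme acceptor and GR fused C-terminally to the enzyme donor fragment; ligand-driven nuclear translocation restores β-gal by complementation. Compounds titrated up to 46 uM final, 2 h at 37 °C; luminescence read.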

In test [5] the target is Mitogen-activated protein kinase 10 (Mus musculus) (UniProt Q61831). Put plainly: JNK3 AlphaScreen Assay (AID 530; active = well fitted curve in either direction with a large enough effect, not every such curve was filed as active;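 also: kinase came from lysate of stimulated human HepG2 cells; signal reports phosphorylation of biotinylated GST-cJun 1-79 at Ser73 with 10 µM ATP; % is scaled to controls: 0 for no effect and ±100 for the full control effect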). Conditions: JNK3 lysate, c-Jun phosphorylation; series mostly up to 57.1 µM. In short, it runs like this:
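JNK3 came from HepG2 lysates pre-activated with IL-1beta and TNF-alpha and phosphorylated biotinylated GST-cJun (1-79) at 10 uM ATP, pH 7.6, room temperature. Compounds were titrated. AlphaScreen signal used anti-phospho-cJun (Ser73) antibody.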
(Alpha assays give light when donor and acceptor beads are brought close together.)

The nature of test [6]: qHTS Assay for Lipid Storage Modulators (AID 1519; calls by dose curve; also: potency is read from the fitted curve at half-maximal effect). As to conditions: Drosophila S3 cells, BODIPY lipid droplet/cell ratio, laser cytometry, cells loaded with oleic acid; for activity change, negative = inhibition: at 57.5 µM (top of the series). In short, it runs like this:
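Cells seeded at 5,000 per well were treated with compounds over a concentration series and loaded with oleic acid (400 uM, as added). Lipid droplet fluorescence (488 nm excitation, 500-530 nm channel) was read by laser-scanning cytometry and normalized to 20 uM Triacsin C.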
Background: In qHTS, concentration-response curves come from the screen itself.

For test [7], the target named is Dual specificity protein kinase CLK4 (Homo sapiens) (UniProt Q9HAZ1). Description: qHTS Assay for Inhibitors of CDC-like Kinase 4 (Kinase-Glo Assay) (AID 1770). Also: nearly all actives have a fitted effect of over 65% in size. Also: potency is read from the fitted curve at half-maximal effect. Conditions: recombinant Clk4, Kinase-Glo ATP depletion luminescence; series mostly up to 66.7 µM. In short, it runs like this: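 Clk4 25 nM, RS peptide 100 uM, ATP 1 uM, pH 7.5 Tris, 10 mM MgCl2, 2.5 mM DTT; 4.5 h RT; ATP depletion read by Kinase-Glo luminescence.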

Test [8] has the same target. Put plainly: qHTS Assay for Inhibitors of CDC-like Kinase 4 (ADP-Glo Assay) (AID 1771). Also: nearly all actives have a fitted effect of over 70% in size. Also: potency is read from the fitted curve at half-maximal effect. As to conditions: recombinant CLK4, ADP-Glo luminescence; series mostly up to 80 µM. In short, it runs like this: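 Clk4 (25 nM) was incubated 1 hr at room temperature with 100 uM RS repeat peptide and 1 uM ATP in buffer with 2 mM MgCl2, 0.5 mM EGTA, 2.5 mM DTT. ADP formed was quantified by ADP-Glo luminescence.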

Test [9] shares this target. Put plainly: qHTS Assay for Inhibitors of CDC-like Kinase 4 (ADP-FP Assay) (AID 1795). Also: % is scaled to controls: 0 for no effect and ±100 for the full control effect; nearly all actives have a fitted effect of over 60% in size. Conditions: Transcreener ADP fluorescence polarization; series mostly up to 50 µM. In short, it runs like this: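 Kinase activity was followed as ADP output, converted from fluorescence polarization with a calibration curve. Reactions ran one hour at low ATP (1 uM) with RS peptide substrate.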

Test [10] is described as follows: Primary qHTS for small molecule stabilizers of the endoplasmic reticulum resident proteome: Secreted ER Calcium Modulated Protein (SERCaMP) assay (AID 1508630). Also: % is scaled to controls: 0 for no effect and ±100 for the full control effect. As to conditions: SH-SY5Y GLuc-SERCaMP (Gaussia luciferase released on ER calcium loss) secretion, thapsigargin, luminescence; series mostly up to 38.4 µM. In short, it runs like this: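 GLuc-SERCaMP-expressing SH-SY5Y cells, pretreated 16 h with compound, are challenged with thapsigargin to empty ER calcium stores; after 4 h, coelenterazine is added directly to the medium and luminescence is imaged.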

Test [11] in a line: Stat Signaling Pathway (AID 446; active = well fitted curve in either direction with a large enough effect, not every such curve was filed as active;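 also: ME-180 cervical cancer cells given 40 pM IL-6 alongside compound; SIE-controlled beta-lactamase reporter measured as 460/530 nm FRET emission ratio; % is scaled to controls: 0 for no effect and ±100 for the full control effect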). As to conditions: ME-180 SIE beta-lactamase reporter, IL-6 stimulated, 5 h; at 7.69 µM (top of the series) unless noted. In short, it runs like this:
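Reporter line: ME-180 cervical carcinoma, SIE-beta-lactamase. Treatment: compound with 40 pM IL-6, 5 hrs, 37 C, in low-serum OPTI-MEM with 10 mM HEPES pH 7.3. Detection: 460/530 nm fluorescence.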

Test [12] deals with 3',5'-cyclic-AMP phosphodiesterase 4B (Homo sapiens) (UniProt Q07343). Put plainly: qHTS Assay for Inhibitors of PDE-IV (AID 607; active = well fitted activation curve with a large enough effect in the main read-out, with a control signal flat, not every such curve was filed as active; also: % of control where 0% means no effect). Conditions: HEK293 ACTOne CNG channel cells, membrane potential fluorescence; series mostly up to 22.9 µM. In short, it runs like this: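 Cell-based read-out of cAMP via a modified cyclic nucleotide-gated channel and membrane potential dye (535/590 nm) in HEK293 cells expressing PDE4 endogenously. Compounds tested up to 22.9 uM final; 100 uM RO 20-1724 reference.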

Test [13] has as its target Ubiquitin carboxyl-terminal hydrolase 1 (Homo sapiens) (UniProt O94782). Put plainly: Inhibitors of USP1/UAF1: Pilot qHTS (AID 504865).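 Also: rhodamine fluorescence freed from ubiquitin-rhodamine substrate followed over time; top concentration of the series differs between compounds; % is scaled to controls: 0 for no effect and ±100 for the full control effect; nearly all actives have a fitted effect of over 35% in size.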 As to conditions: purified USP1/UAF1, Ub-rhodamine cleavage fluorescence; series mostly up to 54.9 µM. In short, it runs like this: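 Enzyme-free wells gave the negative control, while test wells held 1nM USP1/UAF1 preincubated with compound for 15 min at room temperature. Ub-Rho at 150nM final started the reaction, and fluorescence at 480/540 nm was recorded kinetically.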

A short description of test [14]: NFAT Signaling Pathway (AID 444; active = well fitted curve in either direction with a large enough effect, not every such curve was filed as active). As to conditions: Jurkat NFAT-bla M1, carbachol, beta-lactamase ratio, 5 h; at 7.69 µM (top of the series) unless noted. In short, it runs like this: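 Jurkat cells carrying an NFAT-driven β-lactamase reporter and co-transfected muscarinic M1 receptor were treated with compound plus carbachol (1 uM final, an EC50 level) for 5 h at 37 °C. CCF4 loading followed for 1 h at RT; 460/530 nm ratio gave %activity.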

Test [15] deals with Cytochrome P450 3A4 (Homo sapiens) (UniProt P08684). Description: qHTS Assay for Activators of Cytochrome P450 3A4 (AID 885). Also: nearly all actives have a fitted effect of over 65% in size. Conditions: recombinant CYP3A4, Luciferin-PPXE luminescence, 60 min; series mostly up to 57.1 µM. In short, it runs like this: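 Signal was normalized against complete inhibition by 57 uM ketoconazole. The reaction used 20nM CYP3A4 with 25uM Luciferin-PPXE, 10-min compound preincubation and a 60-min NADPH-supported step at RT.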

Test [16] has the same target. Description: qHTS Assay for Inhibitors and Substrates of Cytochrome P450 3A4 (AID 884). Also: potency is read from the fitted curve at half-maximal effect; nearly all actives have a fitted effect of over 50% in size. Conditions: recombinant CYP3A4, Luciferin-PPXE luminescence; series mostly up to 57.1 µM. In short, it runs like this:
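20 nM human CYP3A4 with 25 uM Luciferin-PPXE (at KM) in 200 mM KPO4, preincubated 10 min with compound; NADPH regeneration started a 60 min RT reaction. Luciferin detected by luminescence, normalized to 57 uM ketoconazole as full inhibition.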

[17] abbreviates: measured here: cell count channel max response.
Setting [18] is: measured here: lipid channel max response.

Glucocorticoid receptor (Homo sapiens), sequence (P04150 whole entry, looked up): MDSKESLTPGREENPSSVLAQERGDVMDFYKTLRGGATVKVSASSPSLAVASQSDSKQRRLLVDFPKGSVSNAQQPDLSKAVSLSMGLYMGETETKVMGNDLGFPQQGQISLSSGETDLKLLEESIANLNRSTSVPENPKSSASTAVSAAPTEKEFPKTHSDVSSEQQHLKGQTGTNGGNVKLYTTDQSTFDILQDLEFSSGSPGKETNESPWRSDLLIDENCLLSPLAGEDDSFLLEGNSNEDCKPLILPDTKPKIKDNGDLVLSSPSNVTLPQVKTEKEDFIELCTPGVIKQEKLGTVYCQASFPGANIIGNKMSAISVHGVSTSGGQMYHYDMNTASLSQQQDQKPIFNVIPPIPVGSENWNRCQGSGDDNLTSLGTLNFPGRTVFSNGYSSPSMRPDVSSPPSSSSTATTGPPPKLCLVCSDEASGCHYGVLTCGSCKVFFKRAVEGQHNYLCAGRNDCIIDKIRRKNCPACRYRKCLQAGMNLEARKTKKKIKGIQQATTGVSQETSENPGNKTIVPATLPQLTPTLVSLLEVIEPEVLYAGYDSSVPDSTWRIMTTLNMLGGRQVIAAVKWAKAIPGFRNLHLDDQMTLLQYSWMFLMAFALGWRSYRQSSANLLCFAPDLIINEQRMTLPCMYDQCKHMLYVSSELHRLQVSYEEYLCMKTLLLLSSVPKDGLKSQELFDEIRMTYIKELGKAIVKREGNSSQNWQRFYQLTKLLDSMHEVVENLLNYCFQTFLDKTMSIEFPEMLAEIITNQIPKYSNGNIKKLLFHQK
Cytochrome P450 3A4 (Homo sapiens), sequence (P08684 whole entry, looked up): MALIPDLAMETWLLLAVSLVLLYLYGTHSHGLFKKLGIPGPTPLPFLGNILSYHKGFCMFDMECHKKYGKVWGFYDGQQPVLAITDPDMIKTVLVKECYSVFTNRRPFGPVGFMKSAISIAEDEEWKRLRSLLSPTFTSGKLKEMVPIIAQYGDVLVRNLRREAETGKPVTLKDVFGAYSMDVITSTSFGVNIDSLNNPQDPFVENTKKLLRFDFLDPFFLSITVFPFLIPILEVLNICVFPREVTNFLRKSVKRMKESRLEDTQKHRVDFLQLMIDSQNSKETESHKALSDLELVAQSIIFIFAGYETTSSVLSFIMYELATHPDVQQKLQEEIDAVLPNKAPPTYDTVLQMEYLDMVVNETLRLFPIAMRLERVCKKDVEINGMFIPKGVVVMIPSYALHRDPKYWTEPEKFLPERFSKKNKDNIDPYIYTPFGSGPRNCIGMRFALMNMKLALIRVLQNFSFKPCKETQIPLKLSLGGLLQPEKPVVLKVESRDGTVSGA
Dual specificity protein kinase CLK4 (Homo sapiens), sequence (Q9HAZ1 whole entry, looked up): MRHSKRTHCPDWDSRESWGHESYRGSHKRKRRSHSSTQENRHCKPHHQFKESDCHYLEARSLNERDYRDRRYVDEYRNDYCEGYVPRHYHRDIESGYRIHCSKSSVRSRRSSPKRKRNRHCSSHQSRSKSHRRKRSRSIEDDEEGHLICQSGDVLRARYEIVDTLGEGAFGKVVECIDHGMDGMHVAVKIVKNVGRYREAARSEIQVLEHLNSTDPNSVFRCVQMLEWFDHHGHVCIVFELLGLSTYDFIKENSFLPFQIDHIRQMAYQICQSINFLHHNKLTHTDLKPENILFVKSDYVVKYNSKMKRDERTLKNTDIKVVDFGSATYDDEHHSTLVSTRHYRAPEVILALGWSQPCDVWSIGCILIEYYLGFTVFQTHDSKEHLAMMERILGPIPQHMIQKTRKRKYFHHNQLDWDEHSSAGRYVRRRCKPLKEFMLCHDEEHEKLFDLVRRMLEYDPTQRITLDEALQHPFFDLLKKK
Lysosomal acid glucosylceramidase (Homo sapiens), sequence (P04062 whole entry, looked up): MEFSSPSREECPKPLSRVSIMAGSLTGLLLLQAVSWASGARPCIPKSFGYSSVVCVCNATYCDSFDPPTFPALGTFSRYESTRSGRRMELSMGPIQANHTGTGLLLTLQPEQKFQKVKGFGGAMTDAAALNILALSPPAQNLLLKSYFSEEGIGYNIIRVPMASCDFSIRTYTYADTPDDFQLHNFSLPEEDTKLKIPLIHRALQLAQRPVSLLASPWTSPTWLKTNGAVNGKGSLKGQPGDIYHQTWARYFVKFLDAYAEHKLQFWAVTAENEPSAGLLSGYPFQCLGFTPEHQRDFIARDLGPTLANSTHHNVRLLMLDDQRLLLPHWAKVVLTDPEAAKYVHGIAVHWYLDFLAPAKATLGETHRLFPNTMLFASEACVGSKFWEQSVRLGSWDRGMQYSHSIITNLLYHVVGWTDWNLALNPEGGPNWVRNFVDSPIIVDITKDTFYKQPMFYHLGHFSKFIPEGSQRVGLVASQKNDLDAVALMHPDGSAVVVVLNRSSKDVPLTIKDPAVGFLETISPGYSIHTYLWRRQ
Ubiquitin carboxyl-terminal hydrolase 1 (Homo sapiens), sequence (O94782 whole entry, looked up): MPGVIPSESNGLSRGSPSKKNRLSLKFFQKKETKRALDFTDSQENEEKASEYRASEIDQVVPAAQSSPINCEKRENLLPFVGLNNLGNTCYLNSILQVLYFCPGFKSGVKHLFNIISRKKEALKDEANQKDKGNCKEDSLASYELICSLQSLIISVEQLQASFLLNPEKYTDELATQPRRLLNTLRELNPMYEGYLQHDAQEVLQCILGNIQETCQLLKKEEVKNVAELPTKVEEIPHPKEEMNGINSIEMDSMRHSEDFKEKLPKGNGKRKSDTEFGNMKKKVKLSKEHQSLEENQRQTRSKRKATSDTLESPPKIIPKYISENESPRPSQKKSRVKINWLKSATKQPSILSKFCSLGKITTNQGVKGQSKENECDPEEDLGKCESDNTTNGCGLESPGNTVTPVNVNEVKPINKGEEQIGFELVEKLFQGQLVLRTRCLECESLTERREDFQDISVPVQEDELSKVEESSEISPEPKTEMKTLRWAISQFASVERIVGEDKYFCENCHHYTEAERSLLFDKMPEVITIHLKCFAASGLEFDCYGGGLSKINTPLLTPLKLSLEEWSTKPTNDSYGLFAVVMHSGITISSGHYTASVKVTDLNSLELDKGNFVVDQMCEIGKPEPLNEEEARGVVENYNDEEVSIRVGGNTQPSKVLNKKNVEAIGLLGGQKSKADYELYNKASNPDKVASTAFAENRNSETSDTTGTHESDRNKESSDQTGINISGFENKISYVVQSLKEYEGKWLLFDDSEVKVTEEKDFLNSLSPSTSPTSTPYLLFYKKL
3',5'-cyclic-AMP phosphodiesterase 4B (Homo sapiens), sequence (Q07343 whole entry, looked up): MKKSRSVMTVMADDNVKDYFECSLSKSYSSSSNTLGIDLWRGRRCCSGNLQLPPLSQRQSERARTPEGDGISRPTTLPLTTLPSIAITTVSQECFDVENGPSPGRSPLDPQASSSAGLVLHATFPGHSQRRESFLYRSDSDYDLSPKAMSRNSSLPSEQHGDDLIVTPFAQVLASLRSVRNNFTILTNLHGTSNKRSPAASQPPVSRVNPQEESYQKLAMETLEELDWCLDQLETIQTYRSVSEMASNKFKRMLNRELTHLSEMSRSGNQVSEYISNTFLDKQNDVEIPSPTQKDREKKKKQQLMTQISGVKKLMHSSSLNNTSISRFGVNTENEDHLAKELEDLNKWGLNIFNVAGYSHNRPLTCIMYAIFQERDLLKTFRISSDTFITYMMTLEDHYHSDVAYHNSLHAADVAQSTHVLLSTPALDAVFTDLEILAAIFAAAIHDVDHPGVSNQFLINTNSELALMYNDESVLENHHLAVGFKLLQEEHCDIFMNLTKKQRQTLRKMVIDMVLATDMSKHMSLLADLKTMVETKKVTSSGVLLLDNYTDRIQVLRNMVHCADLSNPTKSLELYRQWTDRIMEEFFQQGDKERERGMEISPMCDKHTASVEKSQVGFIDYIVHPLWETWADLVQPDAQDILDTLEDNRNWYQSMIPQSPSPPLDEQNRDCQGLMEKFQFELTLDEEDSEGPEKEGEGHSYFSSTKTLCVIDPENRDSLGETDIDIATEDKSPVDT

For `COc1ccc(-c2nc3cnc(Nc4ccccc4)nc3n(C[C@H]3CCCO3)c2=O)cc1`, the Potency was > 11.4 µM (inactive) in [1], > 9.22 µM (inactive) in test [3], > 46 µM (inactive) in test [4] and 11.2 µM (active) in test [6]. Moreover, the activity change, negative = inhibition in test [2] was 26.1% (inactive). Besides, the compound was classed as inactive in test [5]. Further, the max response in test [6] (setting [17]) is 2.79%; in [6] (setting [18]), -87.2%. In addition, the Potency entry in [7], in [8], in [9] and in test [10] was “inactive” in each case.

With `CN(C)C(=O)c1ccc(-c2cncnc2NC2CCNCC2)cc1`, the Potency in test [1] is > 11.4 µM (inactive); in test [3], > 46 µM (inactive); in test [4], > 46 µM (inactive). The activity change, negative = inhibition in test [2] was 7.68% (inactive); in test [6] it was 3.5% (inactive). In [11], the activity, negative = inhibition is 15.4% (inactive). Also, the compound was called inactive in test [5]. The Potency entry in test [12], in test [7], in [8], in test [9], in test [13] and in [10] was “inactive” throughout. For the same compound, the max response in test [6] (setting [17]) was determined as 11.8%; in [6] (setting [18]), 12.7%.

For the compound `N#CCCn1c(=O)c(-c2cccc(C#N)c2)nc2cnc(N3CCOCC3)nc21`, the Potency in [1] was > 11.4 µM (inactive); in [3], > 9.22 µM (inactive); in test [4], > 46 µM (inactive). The activity change, negative = inhibition in test [2] is 2.97% (inactive); in [14] it was 6.22% (inactive); in [6] it was -2% (inactive). Moreover, the activity, negative = inhibition in test [11] was 11.4% (inactive). In addition, in [5], the outcome was inactive. Also, the Potency entry in test [12], in [15], in [7], in test [8], in test [9] and in [13] was “inactive” throughout. Further, in test [10], the Potency entry is “inactive”. The max response was determined as 13.8% in test [6] (setting [17]) and 7.79% in test [6] (setting [18]).

Turning to `COc1ccc(-c2nc3cnc(N4CCOCC4)nc3n(-c3ccccc3)c2=O)cc1`, the Potency in test [1] was > 11.4 µM (inactive); in [3], > 9.22 µM (inactive); in [4], > 46 µM (inactive). The activity change, negative = inhibition in [2] is 25.7% (inactive); in test [14], 23.9% (inactive); in test [6], 1.08% (inactive). Also, the activity, negative = inhibition in test [11] is 13.1% (inactive). Also, the call in test [5] was inactive. Moreover, the Potency result in [12], in test [7], in test [8], in test [9], in test [13] and in [10] was “inactive” each time. The max response in test [6] (setting [17]) amounted to 22%; in [6] (setting [18]), 21.4%.

Consider `Cc1noc(C)c1-c1cncnc1NCc1cccnc1`, for which the Potency is > 11.4 µM (inactive) in [1], > 46 µM (inactive) in [3], > 46 µM (inactive) in test [4] and 3.16 µM (active) in test [16]. In addition, the activity change, negative = inhibition in [2] was 1.35% (inactive); in test [14], 4.9% (inactive); in test [6], 2.36% (inactive). The activity, negative = inhibition in test [11] was 14.8% (inactive). For the same compound, the outcome in test [5] was inactive. Further, the Potency result in test [12], in test [15], in test [7], in [8], in test [9] and in [13] was “inactive” in each case. In addition, the Potency entry in test [10] was “inactive”. In addition, the results for the max response in test [6] (setting [17]) and in test [6] (setting [18]) were 4.31% and 5.44%, respectively.

In the case of `Cc1noc(C)c1-c1cc(NCCN2CCOCC2)ncn1`, the Potency is > 11.4 µM (inactive) in [1]; > 46 µM (inactive) in [3]; > 46 µM (inactive) in [4]; 25.1 µM (active) in test [7]; 22.4 µM (active) in test [8]. Besides, the activity change, negative = inhibition in test [2] was 27.9% (inactive); in [14] it was 20.1% (inactive); in [6], 6.08% (inactive). Besides, the activity, negative = inhibition in [11] was 0.606% (inactive). Moreover, the result in test [5] was inactive. Also, the Potency entry in test [12], in test [9], in test [13] and in [10] was “inactive” each time. For the same compound, the max response in test [6] (setting [17]) turned out to be 23.5%; in test [6] (setting [18]), 29.1%.
